Measured values taken from PubChem BioAssay.

Assay: blockers of RIG-like receptor reporter activation – cell-based, Sendai virus stimulus, luciferase, 10K MLSCN set, TLR/RLR signaling modifier project, primary screen (AID 602276);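 note: firefly luciferase from ISG56 promoter only with Renilla not read in this screen; 0% = Sendai virus plus DMSO and 100% = medium plus DMSO without virus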
Details: HEK293 RL24 IRF3 luciferase reporter, at 10 µM, hits give high values;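 active = inhibition at or above 50% at 10 µM; inactive = inhibition below 50%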

inhibition, inactive:
Cc1ccc(S(=O)(=O)c2nc(-c3ccco3)oc2SCC(=O)NCC2CCCO2)cc1 (stereo unspecified) 15.8%
CC(=O)NCC(=O)OC(C)C(=O)Nc1ccc(C(C)=O)cc1 (stereo unspecified) -0.376%
CCSc1nc2c(c(=O)n1CC)SC(C)C2 (stereo unspecified) 7.34%
Cn1cnnc1SCC(=O)Nc1sc2c(c1C#N)CCCCC2 -24.5%
Cc1nc2ccccc2c(=O)n1NC(=O)c1c(O)c2c(n(CC(C)C)c1=O)CCCC2 18.5%
Cc1ccc(S(=O)(=O)N(C)c2ccc(OCC(=O)OCc3c(C)noc3C)cc2)cc1 5.73%
Cn1cccc1C(=O)NC(=O)CSc1nnc(C2CC2)n1-c1ccccc1 26.6%
CC(=O)Nc1nc(C)c(-c2csc(Nc3ccc(O)cc3)n2)s1 20.1%
COc1ccc(-c2cnc(SCC(=O)Nc3ccc4c(c3)OCO4)n2Cc2ccco2)cc1 2.4%
CCOc1cc(C2C(C(=O)c3ccccc3)=C(C(=O)OC)Nc3nnnn32)ccc1O (stereo unspecified) 0.723%
CCCCC(CC)C(=O)Nc1ccc(Cl)cn1 (stereo unspecified) 13.3%
O=C(COn1nnc2ccc(C(F)(F)F)cc21)Nc1nnc(-c2ccccc2)o1 2.7%
CCCCC(=O)Nc1nn(CCC)c2nc3ccccc3cc12 10.1%
COc1ccccc1C(=O)n1nc(-c2ccccc2)nc1N 15.7%
O=C(OCc1cccs1)c1ccccc1NS(=O)(=O)c1ccc2c(c1)OCCO2 3.25%
COC(=O)c1oc2ccc(Br)cc2c1NC(=O)CN1CCN(C)CC1 1.64%
